Measurements: PubChem BioAssay AID1220 (Sanford-Burnham Center for Chemical Genomics, 2008)
The whole screen tested about 190,000 compounds, of which about 1,300 (0.68%) were called active. Cut-off read from the data, not from the text of the source: active = inhibition above about 50%; inactive = the rest. The full list was thinned out, with actives kept by preference.

Biological target: Mannose-6-phosphate isomerase (Homo sapiens) (UniProt P34949)
Assay: MPI inhibition at elevated mannose 6-phosphate – biochemical, fluorescence intensity, high mannose 6-phosphate, primary screen (AID 1220)
Settings: recombinant PMI enzyme, coupled fluorescence intensity; at 20 µM; active compounds read high

Sequence of Mannose-6-phosphate isomerase (Homo sapiens) (P34949 whole entry, looked up): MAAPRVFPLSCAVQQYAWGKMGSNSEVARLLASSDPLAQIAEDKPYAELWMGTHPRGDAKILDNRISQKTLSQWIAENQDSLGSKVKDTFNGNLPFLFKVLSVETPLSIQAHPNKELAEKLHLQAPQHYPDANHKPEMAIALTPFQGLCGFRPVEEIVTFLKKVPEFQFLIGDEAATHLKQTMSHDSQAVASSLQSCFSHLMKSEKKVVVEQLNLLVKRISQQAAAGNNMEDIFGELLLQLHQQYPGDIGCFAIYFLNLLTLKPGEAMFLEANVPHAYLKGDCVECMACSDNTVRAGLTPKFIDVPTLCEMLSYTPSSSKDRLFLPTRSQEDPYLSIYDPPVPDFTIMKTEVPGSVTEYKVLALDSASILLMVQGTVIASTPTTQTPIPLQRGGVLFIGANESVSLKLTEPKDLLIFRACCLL

Row | SMILES | inhibition
1 | CCCC(=O)NC(c1ccco1)c1cc([N+](=O)[O-])c2cccnc2c1O (centres undefined) | 7.9% (inactive)
2 | Cc1cc(N/N=C/c2ccccc2O)nc(-c2ccccc2O)n1 | 48.2% (inactive)
3 | CC1OC(Nc2ccc(N=Nc3ccccc3)cc2)C(O)C(O)C1O (centres undefined) | 8.3% (inactive)
4 | Cc1cc(=O)n(C)c2ccccc12 | -8.5% (inactive)
5 | Cc1cc(N2CCN(C)CC2)nc2ccc(NC(=S)N3CCN(c4ccc(F)cc4)CC3)cc12 | 29.1% (inactive)
6 | O=C(O)C1C(c2ccccc2)C(C(=O)Oc2ccccc2)C1c1ccccc1 (centres undefined) | -2.4% (inactive)
7 | CCN1C(=O)/C(=C\c2ccc3c(c2)OCO3)C(C(=O)OC)=C1C | -6.5% (inactive)
8 | C=CCNC(=S)NNC(=O)c1cccn(Cc2ccc(Cl)cc2Cl)c1=O | -10.6% (inactive)
9 | O=C1c2cccc3c(O)ccc(c23)C(=O)N1Cc1ccccc1 | 7.6% (inactive)
10 | COCCNC(=O)/C(C#N)=C/c1cc(Br)c(O)c(OC)c1 | 15.5% (inactive)
11 | COc1cc(C(=O)Oc2cccc(C)c2)cc(OC)c1OC | 2.4% (inactive)
12 | Brc1ccc(C2=Nc3cccc4cccc(c34)N2)o1 | 12.1% (inactive)
13 | CCOC(=O)c1c(/N=C/c2cccc(C)c2O)sc2c1CCN(C)C2 | -2.3% (inactive)
14 | CCOc1ccc(C(=O)NCC(=O)Nc2ccc(N3CCOCC3)cc2)cc1OCC | 3.6% (inactive)
15 | Cc1nc2cc(NCc3nc4ccccc4n3Cc3ccccc3)ccc2n1C | 20% (inactive)
16 | Cc1ccc(NCC(=O)N=Nc2c(O)n(C)c3ccccc23)cc1 | -2.1% (inactive)
17 | CN1CCN(Cc2cc(Cl)c3cccnc3c2OC(=O)c2cccs2)CC1 | 50.4% (active)
18 | CC(=O)NC(c1ccccc1)c1cc([N+](=O)[O-])c2cccnc2c1O (centres undefined) | 58% (active)
19 | CCN1CCc2c(C#N)c(N3CCOCC3)nc(NCc3ccccc3)c2C1 | 19.3% (inactive)
20 | O=C1C2C3C=CC(C3)C2C(=O)N1Cc1ccccc1 (centres undefined) | 10% (inactive)
21 | COC(=O)CN1C(=O)C2(C(C#N)=C(N)Oc3n[nH]c(-c4cccs4)c32)c2ccccc21 (centres undefined) | 7.3% (inactive)
22 | O=C(Nc1cccc(NC(=O)C2CCCO2)c1)c1ccco1 (centres undefined) | 13.7% (inactive)
23 | O=[N+]([O-])c1ccc(N2CCN(CCO)CC2)c2ncccc12 | 65% (active)
24 | CCOc1cc(N2CCOCC2)c(OCC)cc1NC(=O)c1ccco1 | 25.1% (inactive)
25 | C=CCSc1nc2sc3c(c2c(=O)n1CC=C)CCc1ccccc1-3 | 33.5% (inactive)

Row | SMILES | inhibition
26 | COc1ccc(N2C(=O)N(Cc3cccc(F)c3)c3ccccc3S2(=O)=O)cc1 | 0.3% (inactive)
27 | Cc1nc2sccn2c1P(c1c(C)nc2sccn12)c1c(C)nc2sccn12 | -5.7% (inactive)
28 | COc1cccc(CNC(=O)c2nnn(-c3ccc(OC(F)(F)F)cc3)c2N)c1 | -5.4% (inactive)
29 | Cc1ccc2c(c1C)OC(=O)CC2(C)C | -5.5% (inactive)
30 | CCN(CC)c1ccc(N=Cc2cc(Br)ccc2O)cc1 | 63.1% (active)
31 | Cc1cc(N2CCN(C)CC2)nc2ccc(NC(=S)N3CCN(c4ccc(Cl)cc4)CC3)cc12 | 41.7% (inactive)
32 | CN1CCN(C(=O)c2ccccc2NC(=O)C(C)(C)C)CC1 | 10.4% (inactive)
33 | CN(C)CCCN1C(=O)c2cccc3c(Br)ccc(c23)C1=O | 52% (active)
34 | CC1=CC(C)(C)Nc2ccccc21 | 23.6% (inactive)
35 | CC(C)(C)NC(=S)NCc1ccc2c(c1)OCO2 | -10.4% (inactive)
36 | CCNc1nc(NC(C)C)nc(N(n2cnnc2)S(=O)(=O)c2ccc(C)cc2)n1 | 5.3% (inactive)
37 | Cc1ccc(C)c(N2CCN(CCCNC(=O)Cn3cccc3C(=O)c3ccccc3)CC2)c1 | -7.6% (inactive)
38 | COc1ccc(OCC(=O)NC(CC(=O)O)c2ccc(OC)c(OC)c2)cc1 (centres undefined) | -11.4% (inactive)
39 | CNC(=O)c1ccc(-c2sc3nc(N4CCOCC4)c4c(c3c2N)CCCC4)o1 | 55.4% (active)
40 | CN(CC(=O)Nc1ccc(N2CCOCC2)cc1)C(=O)C1CCCC1 | 9.6% (inactive)
41 | O=C(O)C1CC(O)CN1c1nc(Cl)ccc1[N+](=O)[O-] (centres undefined) | 64.1% (active)
42 | O=C(Cc1cccs1)NC(c1ccccc1)c1ccccc1 | -1.3% (inactive)
43 | COc1ccc(-c2nnc(SC)o2)c(OC)c1 | 2% (inactive)
44 | O=C(C1CCN(c2nc3nonc3nc2N2CCCCC2)CC1)N1CCOCC1 | 14.3% (inactive)
45 | CC(=O)Nc1c(O)c2ccccc2[nH]c1=O | 17.5% (inactive)
46 | Cc1c2cc(O)c(=O)cc-2oc2cc(O)c(O)cc12 | 28.8% (inactive)
47 | CCN(CC)c1ccc(NS(=O)(=O)c2ccc3c(c2)oc(=O)n3C)c(C)c1 | 23.7% (inactive)
48 | COc1ccccc1C(=O)OCC(=O)Nc1ccc(Cl)cn1 | 6.1% (inactive)
49 | Cc1cccnc1CCNC(=O)CCc1nnc(CCc2ccccc2)o1 | 17.7% (inactive)
50 | Oc1ccc(Br)cc1C=Nc1ccc(Cl)cc1 | 13.7% (inactive)

Row | SMILES | inhibition
51 | CC(C)C(=O)NC(c1ccccc1)c1cc([N+](=O)[O-])c2cccnc2c1O (centres undefined) | 60.9% (active)
52 | COc1cc(OC)c(NC(=O)CC(C)=O)cc1Cl | 26.6% (inactive)
53 | O=[N+]([O-])c1cc(CN2CCN(c3ccccc3)CC2)c(O)c2ncccc12 | 35.7% (inactive)
54 | CC(=O)OCCCNc1cc(Sc2ccc(Cl)cc2)c2nonc2c1[N+](=O)[O-] | 56.3% (active)
55 | Cc1nc2c([N+](=O)[O-])c(C)c(C)cc2[nH]1 | 4.2% (inactive)
56 | O=C(O)c1ccccc1/C=N/Nc1nc(N2CCCCC2)nc(N2CCCCC2)n1 | -0.2% (inactive)
57 | Cc1sc2nc3c(SC(C)C(=O)O)cc(C(=O)c4ccccc4O)cn3c(=O)c2c1C (centres undefined) | 69% (active)
58 | CCN(CC)C(=O)C1=C(C)Nc2nnnn2C1c1cccnc1 (centres undefined) | 6.1% (inactive)
59 | O=C(C1=C(c2ccccc2)C(=O)c2ccccc2C1=O)c1ccccc1 | 71.6% (active)
60 | Cc1cccnc1NCc1ccc(O)c2ncccc12 | 63.6% (active)
61 | CC(C)Cn1c(N2CCN(CC(=O)Nc3ccc(Cl)cc3)CC2)nc2ccccc21 | 13.8% (inactive)
62 | Cc1c(/C=N\NC(=O)c2ccc(F)cc2)cnn1C | 9.7% (inactive)
63 | O=C(CCc1nnc(CCCc2ccccc2)o1)NCCc1ccccc1 | -1.7% (inactive)
64 | CCOC(=O)c1c(C)n(C)c2ccc(O)c(CN3CCC(C)CC3)c12 | 22.9% (inactive)
65 | CCOc1cc2[nH]c(=S)n(C3CC3)c(=O)c2cc1OCC | 2.9% (inactive)
66 | CC1(C)CC(=O)C(C=Nc2ccc(O)cc2)=C(O)C1 | 21.8% (inactive)
67 | COc1cc(/C=C(\C#N)c2nc3ccccc3n2C)cc(OC)c1O | 57% (active)
68 | COC(=O)c1ccc(NC(=O)COc2ccc(C3C(C#N)=C(N)Oc4c3ccc3ccccc43)cc2OC)cc1 (centres undefined) | 15.5% (inactive)
69 | O=S(=O)(c1ccccc1)N1CCN=C1SCc1ccccc1 | -2.3% (inactive)
70 | CON1C(=O)C(=O)N(OC)C(C)(C)C1(C)C | 44.6% (inactive)
71 | Cn1c(SCC(=O)Nc2cccc3ccccc23)nc(O)cc1=O | 26.1% (inactive)
72 | COc1cc(C2Nc3ccc4ncccc4c3C3=C2C(=O)CCC3)cc(OC)c1OC (centres undefined) | 52.8% (active)
73 | CCN(CC)CCCNC(=O)c1cn(CC)c2ccc(S(=O)(=O)N3CCc4ccccc4C3)cc2c1=O | 0% (inactive)
74 | CC(=O)Nc1ccc(NC(=O)Cn2c(=O)n(-c3ccc(F)cc3)c(=O)c3oc4ccccc4c32)cc1 | -9.8% (inactive)
75 | C/C(CCc1ccco1)=N\NC(=O)CNc1cccc2ccccc12 | 56% (active)

Row | SMILES | inhibition
76 | O=C(Nc1ccc2c(c1)OCCO2)c1cccc(S(=O)(=O)N2CCCCC2)c1 | 18.2% (inactive)
77 | CC(C)C(=O)Nc1cccc(-c2csc(-c3ccccc3)n2)c1 | 11.9% (inactive)
78 | Cc1c(Nc2cc(N3CCCCCC3)c3nonc3c2[N+](=O)[O-])c(=O)n(-c2ccccc2)n1C | 51.5% (active)
79 | COc1cc(C(=O)O/N=C(\N)c2ccncc2)cc(OC)c1OC | -11.7% (inactive)
80 | Cc1c(C(=O)Nc2cccc3cccnc23)oc2ccccc12 | -0.2% (inactive)
81 | Cc1ccc2cc(C#N)c(N3CCCC3)nc2c1C | -56.8% (inactive)
82 | CCOC(=O)Cc1nnc(-c2ccccc2)o1 | 40.2% (inactive)
83 | O=C(CNc1cccc2ccccc12)N/N=C/c1ccc([N+](=O)[O-])o1 | 60.4% (active)
84 | O=C(OC1CCN(c2ncc(C(F)(F)F)cc2Cl)CC1)c1ccc(Cl)cc1 | 7.7% (inactive)
85 | O=C(Nc1cccc2ccccc12)N1CCN(c2ccccc2)CC1 | 15.4% (inactive)
86 | O=Cc1ccc2noc(-c3ccc(F)cc3)c2c1 | -86.8% (inactive)
87 | COCC(C)NC(C(=O)Nc1ccc(C)c(Cl)c1)c1ccccc1 (centres undefined) | 1.8% (inactive)
88 | CC(C)CC(=O)NC(=S)Nc1ccccn1 | -9.5% (inactive)
89 | COc1cc(C(=O)O/N=C(\N)c2ccc([N+](=O)[O-])cc2)cc(OC)c1OC | 5.3% (inactive)
90 | C(=N\Nc1nc2ccccc2[nH]1)/c1ccccn1 | -33.9% (inactive)
91 | CCOC(=O)n1c(=O)n(Cc2ccc(Cl)c(Cl)c2)c2ccccc21 | 12.4% (inactive)
92 | CNC(=O)/C(C#N)=C/c1ccc(-c2ccc(OC)cc2[N+](=O)[O-])o1 | 29.2% (inactive)
93 | Cc1cc(C(=O)COc2cccnc2[N+](=O)[O-])c(C)n1-c1ccccc1 | 53.3% (active)
94 | Nn1c(SCC(=O)NCc2ccccc2)nncc1=O | 11.9% (inactive)
95 | Cc1ccc(/C=C2\SC(=S)N(C3CCS(=O)(=O)C3)C2=O)cc1 (centres undefined) | -2.5% (inactive)
96 | COc1cc(/C=C/C(=O)Nc2cc(S(=O)(=O)N3CCOCC3)ccc2N2CCCC2)cc(OC)c1OC | 19.5% (inactive)
97 | C(=N\Nc1nc(N2CCOCC2)nc(N2CCOCC2)n1)/c1ccncc1 | -1% (inactive)
98 | CC1(C)Oc2ccc(C(=O)N3CCOCC3)cc2N(CC(=O)Nc2ccccc2)C1=O | 6.6% (inactive)
99 | CC(=O)c1ccc2cccc3c2c1N=CN3C | 55.2% (active)
